Measured values: PubChem BioAssay (Tox21)
Records with an inconclusive call do not appear. Calls of active or inactive are those of the source. Unless noted, the call rests on the fitted dose curve; in most records, active means well fitted curve in the direction sought with a large enough effect in the repeat runs; inconclusive means weak or mixed curves; inactive means no such curve, though single readings can be large; an effect the other way counts as inactive or inconclusive.

Experiments:
[1] = target: Estrogen receptor beta (Homo sapiens) (UniProt Q92731); test: qHTS assay to identify small molecule agonists of the estrogen receptor beta (ER-beta) signaling pathway (AID 1259377; active means well fitted activation curve with a large enough effect in the signal ratio in the repeat runs, not every such curve was filed as active; the % refers to the signal ratio)
Chain of Estrogen receptor beta (Homo sapiens) (Q92731 whole entry, looked up): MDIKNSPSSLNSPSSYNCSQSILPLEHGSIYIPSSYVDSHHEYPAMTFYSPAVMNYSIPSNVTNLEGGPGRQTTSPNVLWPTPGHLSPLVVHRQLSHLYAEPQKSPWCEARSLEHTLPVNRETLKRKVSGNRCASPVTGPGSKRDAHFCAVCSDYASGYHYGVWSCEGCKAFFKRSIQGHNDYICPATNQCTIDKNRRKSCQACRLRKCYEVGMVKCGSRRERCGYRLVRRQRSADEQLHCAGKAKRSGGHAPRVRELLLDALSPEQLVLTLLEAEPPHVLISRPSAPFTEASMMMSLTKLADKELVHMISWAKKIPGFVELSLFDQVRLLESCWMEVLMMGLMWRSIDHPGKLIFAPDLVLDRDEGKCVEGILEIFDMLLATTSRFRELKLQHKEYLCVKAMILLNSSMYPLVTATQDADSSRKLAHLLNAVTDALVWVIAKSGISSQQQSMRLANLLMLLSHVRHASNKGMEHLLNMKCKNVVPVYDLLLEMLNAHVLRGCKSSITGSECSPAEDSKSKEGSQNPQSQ
Summary of the method: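 In HEK293T cells bearing a UAS-beta-lactamase reporter under ER-beta control, DMSO-delivered compounds were incubated for 16 hr at 37C. Activity was detected as fluorescence 2 hours after LiveBLAzer B/G FRET substrate addition.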

[2] = target: Estrogen receptor beta (Homo sapiens) (UniProt Q92731); test: qHTS assay to identify small molecule antagonists of the estrogen receptor beta (ER-beta) signaling pathway (AID 1259378; active means well fitted inhibition curve with a large enough effect in the signal ratio in the repeat runs, not every such curve was filed as active; the % refers to the signal ratio)
Summary of the method: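 Antagonist mode: compounds added to beta-lactamase reporter HEK293T ER-beta-UAS cells stimulated with E2 (1nM final), 16 hr at 37C. LiveBLAzer B/G FRET substrate, 2 hours room temperature, fluorescence read-out.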

[3] = qHTS assay to identify small molecule agonists of the androgen receptor (AR) signaling pathway in the presence of an antagonist - cell viability counter screen (AID 1259379);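 further: MDA-kb2 human breast cancer cells carrying an MMTV luciferase reporter; series mostly up to about 92 µM; nearly all actives have a fitted effect of over 25% in size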
Summary of the method: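 Viability counter screen: CellTiter-Fluor fluorescence, measured in the same wells as the luciferase read-out. MDA-kb2 cells, 3,000/well, with nilutamide at 3.0uM final and compounds at 15 concentrations, 16 hr at 37C, 0% CO2.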

[4] = qHTS assay to identify small molecule antagonists of the estrogen receptor beta (ER-beta) signaling pathway - cell viability counter screen (AID 1259382);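 further: HEK293T cells carrying ER-beta-UAS-bla reporter stimulated with estradiol; series mostly up to about 92 µM; nearly all actives have a fitted effect of over 55% in size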
Summary of the method: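 Luminescent ATP read-out (CellTiter-Glo, 30 min, RT) taken in the same wells as the bla reporter assay. HEK293T ER-beta-UAS-bla cells in 2% charcoal-stripped FBS were exposed to compounds with 1nM E2 for 16 hr at 37C.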

[5] = target: Estrogen receptor (Homo sapiens) (UniProt P03372); test: qHTS assay to identify small molecule agonists of the estrogen receptor alpha (ER-alpha) signaling pathway in the presence of an antagonist (AID 1259383; calls by dose curve; further: top concentration of the series differs between compounds; nearly all actives have a fitted effect of over 15% in size)
Chain of Estrogen receptor (Homo sapiens) (P03372 whole entry, looked up): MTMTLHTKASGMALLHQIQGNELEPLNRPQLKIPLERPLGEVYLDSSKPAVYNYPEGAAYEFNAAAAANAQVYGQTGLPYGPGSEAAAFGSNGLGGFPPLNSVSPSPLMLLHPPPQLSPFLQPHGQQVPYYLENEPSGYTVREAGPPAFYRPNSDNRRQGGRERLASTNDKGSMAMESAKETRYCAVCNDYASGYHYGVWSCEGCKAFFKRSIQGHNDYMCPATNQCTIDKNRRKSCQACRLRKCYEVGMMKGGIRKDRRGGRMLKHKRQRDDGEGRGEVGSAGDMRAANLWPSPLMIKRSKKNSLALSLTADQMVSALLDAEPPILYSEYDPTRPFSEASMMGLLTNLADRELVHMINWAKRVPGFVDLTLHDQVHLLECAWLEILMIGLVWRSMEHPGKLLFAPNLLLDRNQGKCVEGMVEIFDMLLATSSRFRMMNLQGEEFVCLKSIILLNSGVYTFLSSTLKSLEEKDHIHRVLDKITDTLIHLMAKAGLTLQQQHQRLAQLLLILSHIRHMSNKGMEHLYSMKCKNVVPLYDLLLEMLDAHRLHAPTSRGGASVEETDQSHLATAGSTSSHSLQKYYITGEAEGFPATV
Summary of the method: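 Luciferase luminescence (ONE-Glo, 30min at room temperature) measured in VM7Luc4E2 cells after 22hr compound exposure at 15 concentrations, with 10.0nM ICI-182,780 final present; cells express endogenous ER-alpha and carry four EREs upstream of luciferase.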

[6] = qHTS assay to identify small molecule agonists or antagonists of the thyroid stimulating hormone receptor (TSHR) signaling pathway - wild type cell line counter screen (AID 1259384; calls by dose curve)
Summary of the method: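 Counter screen in untransfected Hek293: compounds (15-point titration, triplicate) plus phosphodiesterase inhibitor Ro20-1724 added after 18 h plating; 30 min RT. Intracellular cAMP via competitive d2/cryptate immunoassay, 1 h incubation.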

[7] = qHTS assay to identify small molecule agonists of the estrogen receptor alpha (ER-alpha) signaling pathway in the presence of an antagonist - cell viability counter screen (AID 1259386);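 further: cells exposed to compounds for 22 h at 37 °C before the viability read; nearly all actives have a fitted effect of over 30% in size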; further: potency means the concentration at half of the fitted maximal effect
Summary of the method: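 Read-out: CellTiter-Fluor fluorescence after 1hr reagent incubation, measured in the same wells as the luciferase readout. VM7Luc4E2 cells were exposed to 15 compound concentrations with 10.0nM ICI-182,780 for 22hr at 37C.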

[8] = target: Progesterone receptor (Homo sapiens) (UniProt P06401); test: qHTS assay to identify small molecule agonists of the progesterone receptor (PR) signaling pathway (AID 1346784; calls by dose curve; further: nearly all actives have a fitted effect of over 30% in size)
Chain of Progesterone receptor (Homo sapiens) (P06401 whole entry, looked up): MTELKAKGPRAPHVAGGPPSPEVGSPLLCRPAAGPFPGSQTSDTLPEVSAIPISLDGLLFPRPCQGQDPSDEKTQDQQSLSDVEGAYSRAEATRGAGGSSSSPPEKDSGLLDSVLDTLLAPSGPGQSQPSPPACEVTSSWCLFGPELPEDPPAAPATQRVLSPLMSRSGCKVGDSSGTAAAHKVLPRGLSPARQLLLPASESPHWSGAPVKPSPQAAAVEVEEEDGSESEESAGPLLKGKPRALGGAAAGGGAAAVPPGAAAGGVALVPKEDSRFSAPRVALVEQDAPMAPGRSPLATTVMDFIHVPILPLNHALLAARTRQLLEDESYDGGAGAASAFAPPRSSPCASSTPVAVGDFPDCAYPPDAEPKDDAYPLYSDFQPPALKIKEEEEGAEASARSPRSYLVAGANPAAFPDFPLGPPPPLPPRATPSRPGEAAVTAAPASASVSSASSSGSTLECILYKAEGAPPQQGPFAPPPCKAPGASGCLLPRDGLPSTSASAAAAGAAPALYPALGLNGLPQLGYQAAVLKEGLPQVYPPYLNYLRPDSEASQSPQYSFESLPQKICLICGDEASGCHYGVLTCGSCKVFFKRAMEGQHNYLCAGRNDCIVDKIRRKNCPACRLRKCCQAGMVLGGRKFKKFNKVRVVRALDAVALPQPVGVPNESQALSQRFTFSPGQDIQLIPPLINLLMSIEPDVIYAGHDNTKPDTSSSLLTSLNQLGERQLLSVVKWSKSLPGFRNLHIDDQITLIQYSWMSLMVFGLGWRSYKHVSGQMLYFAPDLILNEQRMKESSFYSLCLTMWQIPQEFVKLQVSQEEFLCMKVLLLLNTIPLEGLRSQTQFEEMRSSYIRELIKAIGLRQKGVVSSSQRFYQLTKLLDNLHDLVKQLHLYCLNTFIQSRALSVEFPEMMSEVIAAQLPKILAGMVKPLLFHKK
Summary of the method: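 Using charcoal-stripped serum (2%) to limit endogenous steroids, PR-UAS-bla HEK 293T cells received compounds for 16 hr at 37C after 6 hr plating; beta-lactamase FRET fluorescence was recorded following 2 hr substrate loading at room temperature.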

[9] = target: Progesterone receptor (Homo sapiens) (UniProt P06401); test: qHTS assay to identify small molecule antagonists of the progesterone receptor (PR) signaling pathway (AID 1346795; active means well fitted inhibition curve with a large enough effect in the signal ratio in the repeat runs, not every such curve was filed as active; the % refers to the signal ratio)
Summary of the method: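 Inhibition of R5020-induced (1 nM final) beta-lactamase reporter signal in PR-UAS-bla HEK293T cells was scored by FRET fluorescence after overnight (16 hr) compound treatment.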

[10] = qHTS assay to identify small molecule agonists of the progesterone receptor (PR) signaling pathway - cell viability counter screen (AID 1346799; calls by dose curve; further: nearly all actives have a fitted effect of over 45% in size)
Summary of the method: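 Cytotoxicity in PR-bla HEK293T cells: 16 h compound, 37C; CellTiter-Glo added post-FRET read; luminescence after 30 min RT.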

[11] = qHTS assay to identify small molecule antagonists of the TGF-beta/Smad signaling pathway - cell viability counter screen (AID 1346824); further: nearly all actives have a fitted effect of over 50% in size
Summary of the method: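 Cytotoxicity counter-screen run in the same wells as the beta-lactamase Smad reporter read: CellTiter-Glo luminescence after 30 min at room temperature. HEK 293T SBE-bla cells had 5 hr compound exposure at 37 C with TGF-beta1 (0.25 ng/mL stock).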

[12] = qHTS assay to identify small molecule agonists of the TGF-beta/Smad signaling pathway - cell viability counter screen (AID 1346829); further: top concentration of the series differs between compounds; nearly all actives have a fitted effect of over 45% in size
Summary of the method: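 Luminescence from CellTiter-Glo, read after a 30 min room-temperature incubation, gives cell viability of SBE-bla HEK 293T cells treated 5 hr with compounds at 37 C.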

[13] = qHTS assay to identify small molecule agonists of the TGF-beta/Smad signaling pathway (AID 1346859; active means well fitted activation curve with a large enough effect in the signal ratio in the repeat runs, not every such curve was filed as active; the % refers to the signal ratio; further: series mostly up to about 77 µM)
Summary of the method: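 Stable Smad binding element-beta-lactamase HEK 293T cells; 5 hr compound exposure at 37 C under 5% CO2; 2 hr room-temperature substrate step; fluorescence excited at 405 nm, collected at 460 nm and 530 nm.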

[14] = target: Thyrotropin-releasing hormone receptor (Homo sapiens) (UniProt P34981); test: qHTS assay to identify small molecule antagonists of the thyrotropin-releasing hormone receptor (TRHR) signaling pathway (AID 1346877; active means well fitted inhibition curve with a large enough effect in the repeat runs, not every such curve was filed as active; further: series mostly up to about 51 µM)
Chain of Thyrotropin-releasing hormone receptor (Homo sapiens) (P34981 whole entry, looked up): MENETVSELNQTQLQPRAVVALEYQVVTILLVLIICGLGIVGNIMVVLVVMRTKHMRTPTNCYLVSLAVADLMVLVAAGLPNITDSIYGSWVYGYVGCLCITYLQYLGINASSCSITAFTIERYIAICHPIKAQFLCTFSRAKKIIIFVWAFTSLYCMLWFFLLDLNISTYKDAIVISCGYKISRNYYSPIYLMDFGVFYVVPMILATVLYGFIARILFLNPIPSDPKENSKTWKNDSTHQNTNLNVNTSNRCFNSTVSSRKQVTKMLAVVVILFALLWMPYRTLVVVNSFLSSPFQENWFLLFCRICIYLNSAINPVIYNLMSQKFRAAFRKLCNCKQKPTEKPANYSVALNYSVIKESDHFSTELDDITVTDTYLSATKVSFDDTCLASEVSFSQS
Summary of the method: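 HEK293/TRHR cells, 18 h, 37 °C; Ca2+ dye 2 h; cpd 5 min RT; TRH 1 nM final; fluorescence read 3 min, 1 s intervals; 15 concs, triplicate.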

[15] = target: Thyrotropin-releasing hormone receptor (Homo sapiens) (UniProt P34981); test: qHTS assay to identify small molecule agonists of the thyrotropin-releasing hormone receptor (TRHR) signaling pathway (AID 1346891; calls by dose curve;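 further: HEK293 cells expressing TRHR with calcium dye readout; series mostly up to about 58 µM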)
Summary of the method: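 In 1536-format, 1500 TRHR-Hek293 cells per well grew 18 h, took up calcium dye for 2 h at 37 °C, received compound, and were read kinetically; 15-point titrations, triplicates.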

[16] = qHTS assay to identify small molecule antagonists of the sonic hedgehog signaling (Shh) pathway (AID 1259369; calls by dose curve; further: nearly all actives have a fitted effect of over 45% in size)
Summary of the method: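 Luminescence readout: firefly Luc under Gli1 response element in 3T3Gli1-Luc cells (NIH/3T3 clone). Antagonist mode, stimulation by conditioned medium; compound exposure 24hr at 37 C, 5% CO2.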

[17] = qHTS assay to identify small molecule agonists of the estrogen receptor beta (ER-beta) signaling pathway - cell viability counter screen (AID 1259380); further: nearly all actives have a fitted effect of over 30% in size
Summary of the method: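 Luminescence read-out (CellTiter-Glo, 30 min, room temp) taken in the same wells as the beta-lactamase reporter assay; ER-beta-UAS-bla HEK293T cells exposed to DMSO-dissolved compounds for 16 hr at 37C in 2% charcoal-stripped FBS medium.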

[18] = qHTS assay to identify small molecule antagonists of the progesterone receptor (PR) signaling pathway - cell viability counter screen (AID 1346798); further: nearly all actives have a fitted effect of over 50% in size; further: potency means the concentration at half of the fitted maximal effect
Summary of the method: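 ATP content as viability readout: CellTiter-Glo luminescence, 30 min room temperature, in PR-UAS-bla HEK293T cells after 16 hr compound/R5020 treatment at 37C and 5% CO2.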

[19] = target: Androgen receptor (Homo sapiens) (UniProt P10275); test: qHTS assay to identify small molecule agonists of the androgen receptor (AR) signaling pathway in the presence of an antagonist (AID 1259381; calls by dose curve; further: nearly all actives have a fitted effect of over 15% in size)
Chain of Androgen receptor (Homo sapiens) (P10275 whole entry, looked up): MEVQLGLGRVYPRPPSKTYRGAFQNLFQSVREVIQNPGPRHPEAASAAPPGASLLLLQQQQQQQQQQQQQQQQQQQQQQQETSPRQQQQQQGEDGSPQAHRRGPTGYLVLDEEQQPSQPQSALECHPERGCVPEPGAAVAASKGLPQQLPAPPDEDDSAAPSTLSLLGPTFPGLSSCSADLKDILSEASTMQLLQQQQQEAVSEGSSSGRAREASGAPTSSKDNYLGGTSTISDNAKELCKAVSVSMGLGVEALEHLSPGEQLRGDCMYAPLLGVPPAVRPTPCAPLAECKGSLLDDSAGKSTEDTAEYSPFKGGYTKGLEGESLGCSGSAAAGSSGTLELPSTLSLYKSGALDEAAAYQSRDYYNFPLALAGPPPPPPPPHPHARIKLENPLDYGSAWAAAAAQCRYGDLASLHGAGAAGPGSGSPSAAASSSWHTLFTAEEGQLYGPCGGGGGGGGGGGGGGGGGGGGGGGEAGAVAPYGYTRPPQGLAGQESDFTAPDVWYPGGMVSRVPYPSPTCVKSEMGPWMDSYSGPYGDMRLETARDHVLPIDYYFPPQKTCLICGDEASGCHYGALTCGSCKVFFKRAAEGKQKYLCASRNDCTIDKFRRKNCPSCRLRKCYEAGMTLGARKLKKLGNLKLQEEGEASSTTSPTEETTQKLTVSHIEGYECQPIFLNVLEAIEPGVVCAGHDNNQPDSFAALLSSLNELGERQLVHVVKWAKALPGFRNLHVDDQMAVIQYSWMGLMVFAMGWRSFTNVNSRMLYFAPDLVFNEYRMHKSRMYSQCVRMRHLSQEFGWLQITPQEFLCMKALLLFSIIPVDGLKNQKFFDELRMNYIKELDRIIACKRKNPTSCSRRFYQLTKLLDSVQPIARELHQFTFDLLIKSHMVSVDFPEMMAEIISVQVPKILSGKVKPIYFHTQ
Summary of the method: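 Luciferase read-out (ONE-Glo, 30min room temperature) in MDA-kb2 MMTV-reporter cells; agonist mode run in presence of AR antagonist nilutamide, 3.0uM final. Compounds tested as 15-point series, 16hr exposure at 37C, 0% CO2.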

[20] = target: Thyrotropin receptor (Homo sapiens) (UniProt P16473); test: qHTS assay to identify small molecule antagonists of the thyroid stimulating hormone receptor (TSHR) signaling pathway (AID 1259385; calls by dose curve; further: nearly all actives have a fitted effect of over 20% in size)
Chain of Thyrotropin receptor (Homo sapiens) (P16473 whole entry, looked up): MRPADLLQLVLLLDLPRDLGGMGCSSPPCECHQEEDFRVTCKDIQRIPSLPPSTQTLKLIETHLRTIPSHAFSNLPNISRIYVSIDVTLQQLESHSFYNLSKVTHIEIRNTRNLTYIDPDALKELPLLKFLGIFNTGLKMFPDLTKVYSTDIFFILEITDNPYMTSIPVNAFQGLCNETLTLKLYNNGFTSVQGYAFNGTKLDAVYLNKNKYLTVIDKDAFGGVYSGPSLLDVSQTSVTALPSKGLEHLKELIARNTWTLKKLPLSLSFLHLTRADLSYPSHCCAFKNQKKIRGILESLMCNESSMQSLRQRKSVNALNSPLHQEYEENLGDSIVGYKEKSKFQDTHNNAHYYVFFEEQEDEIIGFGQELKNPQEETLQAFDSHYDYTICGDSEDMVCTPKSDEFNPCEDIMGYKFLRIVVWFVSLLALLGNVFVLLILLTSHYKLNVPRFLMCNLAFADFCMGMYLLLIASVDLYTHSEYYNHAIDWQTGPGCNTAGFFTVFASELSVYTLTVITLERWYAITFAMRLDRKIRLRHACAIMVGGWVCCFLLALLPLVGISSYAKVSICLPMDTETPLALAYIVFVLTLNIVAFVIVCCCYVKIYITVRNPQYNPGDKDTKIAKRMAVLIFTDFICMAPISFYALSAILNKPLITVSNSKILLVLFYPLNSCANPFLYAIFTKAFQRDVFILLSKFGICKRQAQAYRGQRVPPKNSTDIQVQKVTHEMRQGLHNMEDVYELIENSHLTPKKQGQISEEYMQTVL
Summary of the method: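 Antagonist mode: compound-treated TSHR-expressing HEK293 cells were stimulated with 1.5 ng/mL TSH (final) in presence of Ro20-1724 for 30 min at RT. HTRF cAMP detection after 1 h; each compound tested at 15 concentrations, triplicate.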

Measured: Potency

CCOc1cc(OP(=S)(OC)OC)nc(CC)n1
not listed: [16] | [17] | [18] | [19] | [20]
inactive: all other assays above

CC(C)(C)NC[C@H](O)c1ccc(O)cc1Cl
not listed: [1] | [2] | [5] | [6] | [7] | [19] | [20]
inactive: all other assays above

Nc1c(Cl)c(F)nc(OCC(=O)O)c1Cl
not listed: [10] | [16]
inactive: all other assays above

CC1=C2[C@H]3OC(=O)[C@@H](C)[C@@H]3CC[C@@]2(C)C=CC1=O
not listed: [1] | [2] | [5] | [6] | [7] | [19] | [20]
inactive: all other assays above

ClCCN1CCCC1
not listed: [7] | [10] | [14] | [15] | [16] | [19]
inactive: all other assays above

CC[C@H](O)C(C[C@H](C)N(C)C)(c1ccccc1)c1ccccc1
inactive: [1] | [2] | [3] | [5] | [6] | [7] | [8] | [10] | [11] | [12] | [13]

[O-][Br+2]([O-])O
not listed: [1] | [2] | [3] | [16] | [20]
inactive: all other assays above

Cn1c(N)nc2c3cccnc3ccc21
active: [7] 26 µM
not listed: [6] | [16] | [19] | [20]
inactive: all other assays above

CCc1ccc(C2CCNCC2)cc1
not listed: [10] | [16] | [18]
inactive: all other assays above

CCCC(C)C1(CC)C(=O)N=C(S)NC1=O (configuration not stated)
not listed: [1] | [2] | [5] | [6] | [19] | [20]
inactive: all other assays above

CC(C)C(C)(N)C#N (configuration not stated)
not listed: [1] | [2] | [5] | [6] | [7] | [9] | [19] | [20]
inactive: all other assays above

CNC(=O)NC(O)C(Cl)(Cl)Cl (configuration not stated)
not listed: [11] | [16]
inactive: all other assays above

CC1N=C(N)OC1c1ccccc1 (configuration not stated)
active: [18] 37.7 µM
not listed: [2] | [11] | [16] | [17] | [19]
inactive: all other assays above

Cc1ccc(Cl)c(O)c1
not listed: [1] | [2] | [16] | [19]
inactive: all other assays above
